The list is not random: actives were taken first. Their share in the collection is about 4.4%.
TIM10 inh: growth inhibitors of TIM10 yeast strain; S. cerevisiae TIM10 strain growth, BacTiter-Glo luminescence, 24 h; inhibition, % at 10 µM; 1.4% of 330,000 active; AID 463195;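 active = inhibition of 40% or more at the single tested concentration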;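 also: wild-type TIM10 isogenic control strain grown at permissive 25 °C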
PfHsp90 set2: growth inhibition of yeast expressing Plasmodium Hsp90 | S. cerevisiae expressing PfHsp90, BacTiter-Glo ATP, 48 h; yeast lacking PDR1 and PDR3 efflux regulators | inhibition, % at 9.4 µM | 0.32% of 310,000 active;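 active = every replicate shows inhibition above about 80%, whatever the replicate mean, limit read from the data; inconclusive = mean inhibition reaches the set limit but some replicate falls short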;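 also: 0% = DMSO neutral controls and 100% = 20 µM radicicol positive controls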
tim23-1 inh: inhibits growth of tim23-1 mutant yeast. inhibition, % at 20 µM. S. cerevisiae tim23-1 growth, BacTiter-Glo luminescence, 24 h. AID 463212. 1.3% of 330,000 active;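 active = growth inhibition of the mutant yeast at or above 50%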;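 also: temperature-sensitive mutant grown at 25 °C; plate controls were DMSO-treated mutant yeast for no effect and medium wells lacking yeast for full effect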
tim10-1 inh: growth inhibitors of tim10-1 mutant yeast. S. cerevisiae tim10-1 ts strain growth, BacTiter-Glo, 24 h. inhibition, % at 20 µM. 2.2% of 330,000 active. AID 463190;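 active = inhibition of at least 40%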;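 also: mutant grown at 25 °C; 0% = DMSO wells with yeast and 100% = wells holding no yeast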
SKKanGAS inh: blocks kanamycin growth of S. pyogenes SKKanGAS strain; AID 1662; BacTiter-Glo, 6 h; inhibition, % at 7.5 µM; 1.3% of 300,000 active;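 active = mean replicate score, as percent of positive control median, at least 50; inconclusive = mean below 50 but one replicate at or above 50; inactive = mean and every replicate below 50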;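 also: strain carries kanamycin resistance gene driven by streptokinase promoter and grows in 40 µg/ml kanamycin; loss of luminescence reflects streptokinase promoter inhibition or plain growth inhibition; 0% = median of DMSO wells and 100% = positive control at its reference dose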
* hit, by the source's call; ? = inconclusive; . = no result given.

SMILES	TIM10 inh	PfHsp90 set2	tim23-1 inh	tim10-1 inh	SKKanGAS inh
O=C(Nc1nnc(C2CC2)o1)c1ccc(S(=O)(=O)N2CCCc3ccccc32)cc1	30	-35	27	27	91*
O=C(OCC(=O)N1CCc2ccccc21)c1c2c(nc3ccccc13)CCCC2	40	19	34	39	21
Cc1nc2c(-c3ccccc3)c(C)[nH]n2c(=O)c1Cc1ccccc1	-5	4	5	13	52*
COc1cc2c(cc1CNC[C@H]1O[C@@H](n3cnc4c(N)ncnc43)[C@H](O)[C@@H]1O)OCO2	-5	-5	-11	-5	.
CC(=O)Nc1ccc(NC2=C/C(=N/S(=O)(=O)c3cccs3)c3ccccc3C2=O)cc1	17	-12	40	19	4
Cc1ccc(NC(=O)CN(C)CC(=O)Nc2sc3c(c2C(N)=O)CCC3)cc1	9	-18	6	-1	9
O=C(NCCN1CCCCC1)c1cc(Cl)ccc1Cl	10	-17	5	-14	1
Cc1ccc(Nc2nc(N)c([N+](=O)[O-])c(NCc3ccco3)n2)cc1C	6	-34	26	11	60*
O=C(Nc1nc2n(n1)C(c1ccc(Cl)cc1)CC(c1ccc(Cl)cc1)N2)c1ccco1 (centres undefined)	22	.	18	20	55*
S=C(c1ccc2c(c1)OCO2)N1CCN(c2cccc(Cl)c2)CC1	.	-5	.	.	.
C/C(=N\NC(=O)CSc1nc(C)[nH]c1[N+](=O)[O-])c1ccc(F)cc1	7	1	11	3	56*
NC1=NC(=O)/C(=C/c2ccc(Br)cc2)S1	-7	-14	-11	-28	-6
COc1ccc(C2/C=C\CN(C(=O)c3ccccc3)CC(=O)N2Cc2ccc(F)cc2)cc1 (centres undefined)	6	11	24	15	68*
CSCc1cccc(C(=O)OC(C)C(=O)Nc2c(C)n(C)n(-c3ccccc3)c2=O)c1 (centres undefined)	4	-21	-9	7	.
COC(=O)c1cc(NC(=O)COC(=O)C2CCC2)cc(C(=O)OC)c1	2	9	-2	-1	-13
CCOC(=O)c1sc(NC(=O)Nc2ccc(Cl)cc2)cc1C	7	-4	4	12	81*
CO[C@H]1C=CO[C@@]2(C)Oc3c(C)c(O)c4c(O)c(c(C=NN5CCN(C)CC5)c(O)c4c3C2=O)NC(=O)C(C)=CC=C[C@H](C)[C@H](O)[C@@H](C)[C@@H](O)[C@@H](C)[C@H](OC(C)=O)[C@@H]1C	16	-1	20	34	106*
C/C(=N/NS(=O)(=O)c1ccc(Cl)cc1)c1cccc(NC(=O)c2ccc(Cl)cc2Cl)c1	13	-4	13	15	64*
O=C1/C(=C\c2cccc(O)c2O)SC(=S)N1Cc1ccccc1	6	108*	39	-50	93*
O=C(COC(=O)c1cccc(F)c1)Nc1ccc2c(c1)OCCO2	8	22	15	-1	.
O=C(COC(=O)c1ccc([N+](=O)[O-])s1)Nc1ccc(Cl)cn1	39	-18	-146	24	-2
O=C(/C=C/c1ccccc1)NC(=S)NNC(=O)Cc1cccs1	5	3	-4	23	79*
COC(=O)Nc1ccc2c(c1)N(C(=O)CCN(C)C)c1ccccc1CC2	0	22	-14	1	0
CCC(C)Nc1cc(C)c(C#N)c2nc3ccccc3n12 (centres undefined)	16	15	12	24	11
COC(=O)c1ccsc1NC(=O)CS(=O)(=O)c1ccccc1	5	.	18	21	6
SMILES	TIM10 inh	PfHsp90 set2	tim23-1 inh	tim10-1 inh	SKKanGAS inh
COc1ccc2nc(Nc3nc(C)c(C(C)=O)s3)sc2c1	28	-16	19	18	56*
Cc1nc(Nc2cnc(/C=C/c3cc(C(=O)Nc4cccc(C(F)(F)F)c4)ccc3C)cn2)cc(N2CCNCC2)n1	7	.	24	35	72*
CCCCOc1ccc(OCCSc2nc3ccccc3n2CC(=O)O)cc1	5	3	11	-5	7
COc1cccc(NC(=S)N/N=C2/CCCCc3ccccc32)c1	.	-8	.	.	-32
COc1cc(C(=O)NS(=O)(=O)c2ccccc2C)ccc1Cc1cn(C)c2ccc(NC(=O)OC3CCCC3)cc12	22	.	24	31	68*
O=C(NCCCCCCCN1CCCCCCC1)C(C1CCCCC1)C1CCCCC1	.	-28	.	.	.
CCCCN1CCN=C1N(C)C	1	-6	0	6	.
CC(=O)c1c(N2CCN(c3cccc(Cl)c3)CC2)nc(=S)n(-c2ccccc2)c1C	10	5	7	10	-22
Cc1cccc(C(=O)NC(C(=O)Nc2nc(-c3ccccn3)cs2)C(C)C)c1 (centres undefined)	6	6	17	18	91*
CC(=NNC(=S)Nc1cccc(C)c1)c1ccccn1	.	112*	.	.	.
Cc1cc(C)c(C)c(S(=O)(=O)N2CCC(C(=O)N(C)Cc3nc4ccccc4c(=O)[nH]3)CC2)c1C	.	-6	.	.	.
N/C(=N\OC(=O)CCCc1ccccc1)c1ccc(Br)cc1	23	-4	19	25	1
CCOC(=O)c1ccc(NC(=O)c2nn(CC)cc2Br)cc1	9	4	21	18	-10
CC(C)OC(=O)c1c2nc3ccccc3nc2n2c1[nH]c(=O)c1ccccc12	8	.	32	23	55*
Cc1ccc(-c2csc(NC(=O)c3ccc(C)o3)n2)cc1	35	-8	39	20	-14
CCN(CC)c1ccc(C(=O)OCc2cc(=O)oc3cc(O)ccc23)cc1	-6	-2	1	10	51*
O=[N+]([O-])c1cc(S(=O)(=O)Nc2ccccc2)ccc1N1CCN(c2ccccc2)CC1	22	-13	33	22	50*
O=C(C[C@@H]1C/C=C\CC[C@H](Cc2ccc(F)cc2)C(=O)OC[C@@H]2CCCN2C1=O)N[C@H](CO)Cc1ccccc1	12	-12	24	26	.
O=C(Nc1ccccc1N1CCCC1)c1cc(=O)[nH]c2ccccc12	20	.	17	19	.
O=C(COC(=O)CCC1CCCC1)Nc1ccc(F)cc1	21	24	26	-2	.
O=C(N/N=C/c1cc(Cl)ccc1O)c1ccncc1	2	-1	41	1	99*
O=[N+]([O-])c1ccc(O)c(/C=N/Nc2ccccn2)c1	.	111*	.	.	-3
O=C(NCC(=O)N1CCN(S(=O)(=O)c2c(F)cccc2F)CC1)c1ccccc1F	7	6	18	-7	.
COc1ccc(-c2sc3cc(OC)c(OC)cc3c2-c2ccc(O)cc2)cc1	23	-63	33	23	.
O=c1c(C(c2ccccc2)c2c(O)sc3ccccc3c2=O)c(O)sc2ccccc12	-6	.	31	-217	97*
COc1c(N2CCN(C(=S)NC3CC4CCC3C4)C(C)C2)c(F)cc2c(=O)c(C(=O)O)cn(C3CC3)c12 (centres undefined)	12	-13	16	12	101*
Cn1c(SCC(=O)N/N=C/c2cc([N+](=O)[O-])ccc2O)nnc1-c1ccccc1	10	24	-21	4	93*
COc1ccc(NC(=O)c2sc3ncnc(N4CCN(c5ccccn5)CC4)c3c2C)cc1Cl	-40	103*	11	16	38
S=c1nc(-c2ccc(Br)cc2)oc2c1CCCC2	26	-4	3	35	8
